Screens from PubChem BioAssay.
Compounds with a hit are over-represented: about 1.3% of the library has one in this group of screens.
PKA-R1A act – activates the PKA-R1A holoenzyme complex; PKA-R1A dissociation, Cy5-IP20 fluorescence polarization; scaled: DMSO 0%, 113 µM cGMP 100%; AID 504707; activation, % at 11.4 µM; 0.083% of 340,000 active; P00514+P68181;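 active = percent activation above the mean of all tested compounds plus 3 SD, cut at about 19% in these data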;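 note: higher means more PKAc released from R1A so a rise in polarization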
PKA-R2B act – PKA-R2B complex activation | AID 504700 | 0.079% of 340,000 active | activation, % at 11.4 µM | PKA-R2B holoenzyme dissociation, Cy5-IP20 fluorescence polarization; R2B truncated from residue 108, S112A mutant; 0% DMSO only, 100% 113 µM cGMP;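 active = activation above a cutoff set at the mean over all compounds plus 3 SD, cut at about 18% in these data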;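 note: higher means more holoenzyme dissociation and a rise in polarization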
E coli Lon inh – inhibitors of E. coli Lon protease; purified E. coli Lon protease, fluorescence polarization; inhibition, % at 7.94 µM; 0.42% of 360,000 active; in the data active = inhibition above about 13%, passing the limit was not always enough
Target sequence (P0A9M0 whole entry, looked up): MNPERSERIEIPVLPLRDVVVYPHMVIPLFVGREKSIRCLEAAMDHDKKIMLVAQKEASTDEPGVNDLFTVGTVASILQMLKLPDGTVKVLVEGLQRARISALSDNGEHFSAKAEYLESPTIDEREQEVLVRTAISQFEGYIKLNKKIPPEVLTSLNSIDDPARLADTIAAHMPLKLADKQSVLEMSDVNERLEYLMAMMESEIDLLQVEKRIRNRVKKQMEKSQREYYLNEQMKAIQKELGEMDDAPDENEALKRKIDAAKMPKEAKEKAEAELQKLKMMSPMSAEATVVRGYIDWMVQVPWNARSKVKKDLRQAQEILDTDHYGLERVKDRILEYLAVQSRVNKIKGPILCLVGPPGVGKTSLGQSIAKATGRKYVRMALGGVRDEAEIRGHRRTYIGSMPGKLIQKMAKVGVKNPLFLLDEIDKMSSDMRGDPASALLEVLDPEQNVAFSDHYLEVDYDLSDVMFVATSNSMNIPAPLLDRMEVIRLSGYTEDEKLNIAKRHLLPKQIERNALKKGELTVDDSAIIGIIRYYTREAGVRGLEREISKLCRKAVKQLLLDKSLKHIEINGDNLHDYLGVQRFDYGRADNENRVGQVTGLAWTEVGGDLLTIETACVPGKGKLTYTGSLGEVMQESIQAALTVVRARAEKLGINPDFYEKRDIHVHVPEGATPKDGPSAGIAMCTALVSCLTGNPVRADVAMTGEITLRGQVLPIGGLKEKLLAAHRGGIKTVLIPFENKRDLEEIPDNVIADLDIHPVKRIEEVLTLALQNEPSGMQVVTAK
IDE act – IDE (human) activation, cell-based; 0.073% of 340,000 active; activation, % at 5.96 µM; P14735; HEK cells, FAbeta-B cleavage, fluorescence polarization; 0% vehicle, 100% cell-free pure enzyme wells; AID 493087;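 active = activation above the mean of all tested compounds plus 3 SD, set per screening campaign, cut at about 17% in these data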
IDE inh – cellular human IDE inhibition; P14735; HEK cells, FAbetaB cleavage, fluorescence polarization; inhibition, % at 5.59 µM; 0.41% of 320,000 active; AID 434962;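 active = percent inhibition above the average of all tested compounds plus 3 SD, set per screening campaign, cut at about 16% in these data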;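 note: IDE supplied by intact live HEK cells; FP after avidin binding of uncleaved biotin substrate so inhibition keeps polarization high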
Rin1 Abl inh – inhibitors of human Rin1-Abl protein interaction; P00519+Q13671; TR-FRET Rin1/Abl binding, biochemical; inhibition, % at 7.35 µM; 0.4% of 360,000 active; in the data active = inhibition above about 5%, passing the limit was not always enough
IDE cell inh cf – confirmation of human insulin-degrading enzyme inhibitors in cells. shares compounds with IDE inh. HEK cells, FAbetaB cleavage, fluorescence polarization. inhibition, % at 5.59 µM. 51% of 1,200 active. AID 435028;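 active = mean inhibition across triplicate wells above the cutoff set by the earlier primary insulin-degrading enzyme screen, cut at about 16% in these data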
HEK cytotox – kills HEK cells in IDE inhibitor counter-screen; shares compounds with IDE inh; HEK293 cytotoxicity, ATP luminescence; inhibition, % at 5.59 µM; 28% of 1,200 active; in the data active = inhibition above about 22%
Numbers stand for hits; i = inactive; nt = no result given.

SMILES	PKA-R1A act	PKA-R2B act	E coli Lon inh	IDE act	IDE inh	Rin1 Abl inh	IDE cell inh cf	HEK cytotox
CC(C)CC(=O)NC(c1cccs1)c1ccc2cccnc2c1O (stereo unspecified)	i	i	i	i	17	i	i	106
Cc1cccc(/N=C/c2sc3ccccc3c2O)n1	i	i	i	i	i	i	nt	nt
CCCCN(C(=O)CSc1c(C)c(C)cc(C)c1C)c1c(N)n(CCC)c(=O)[nH]c1=O	i	i	i	i	i	i	nt	nt
COc1cc(/C=C/C(=O)c2ccc(NS(=O)(=O)c3ccc(C)cc3)cc2)cc(OC)c1O	i	i	i	i	27	i	56	45
O=C(NC1CC1)c1cccc2c1C(=O)c1ccc(N3CCC(Cc4ccccc4)CC3)cc1S2(=O)=O	i	i	i	i	40	i	70	45
Nc1nc(C2CC(=O)OC23CCCCC3)cs1 (stereo unspecified)	i	i	i	i	i	i	nt	nt
COc1ccc(CCNc2ccc([N+](=O)[O-])cn2)cc1	i	i	i	i	nt	i	nt	nt
COc1cc(/C=C2\SC(=S)N(NC(=O)c3ccc(O)c(OC)c3)C2=O)ccc1O	i	i	i	i	109	i	89	i
Cc1ccc(-c2nsc3c(N4CCC(C(N)=O)CC4)ncnc23)cc1	i	i	i	i	i	i	nt	nt
O=C(Nc1ccc(Cl)cn1)c1cccc(S(=O)(=O)N2CCCCC2)c1	i	i	i	i	nt	i	nt	nt
Cc1ccc2nc(N3CCN(Cc4nnnn4Cc4ccccc4)CC3)c(C#N)cc2c1	i	i	i	i	21	i	i	i
CC(=O)Nc1cc(N=Cc2ccc(O)cc2O)c(Cl)cc1Cl	i	i	i	i	18	i	32	i
Cc1cc(C)c2c(=O)n(CC(=O)Nc3cccc(Cl)c3C)sc2n1	i	i	i	i	40	i	i	79
Cc1cc(C)c2oc(C(=O)Nc3ccc(S(=O)(=O)Nc4nccs4)cc3)cc(=O)c2c1	i	i	i	i	22	i	i	i
COc1ccc(C)cc1NCc1cc(=O)oc2cc(-c3ccccc3)c(O)cc12	i	i	i	i	20	i	i	i
C=CCNC(=O)c1ccc(-c2nc(-c3ccccc3)cs2)cc1	i	i	i	i	i	i	nt	nt
Cc1ccc(-c2oc3ccccc3c(=O)c2O)cc1	i	i	i	i	i	i	nt	nt
COc1ccc(C(=O)/C=C/c2ccc(N(C)C)cc2)c(OC)c1	i	i	i	i	82	i	26	47
CC1C/C(=C/c2ccncc2)C(=O)/C(=C/c2ccncc2)C1 (stereo unspecified)	i	i	i	i	i	i	nt	nt
COc1ccc(Cc2ccccc2C(=O)O)cc1	i	i	i	i	nt	i	nt	nt
COc1cc(/C=C2\SC(=S)N(NS(=O)(=O)c3ccc(C)cc3)C2=O)ccc1O	i	i	i	i	72	i	161	i
COc1ccc(CNC(=O)COC(=O)c2ccc(F)c(S(=O)(=O)N3CCOCC3)c2)cc1	i	i	i	i	17	i	i	i
COc1cccc2sc(Nc3nc(-c4ccncc4)cs3)nc12	i	i	i	i	17	i	i	61
CCN(CC(=O)Nc1ccc(OC)cc1)C(=O)c1ccc2c(=O)n3c(nc2c1)CCC3	i	i	i	i	i	i	nt	nt
O=[N+]([O-])c1ccc(/C=C/C2=NN(c3ccccc3)C(c3ccco3)C2)cc1 (stereo unspecified)	i	i	i	i	36	i	53	i
SMILES	PKA-R1A act	PKA-R2B act	E coli Lon inh	IDE act	IDE inh	Rin1 Abl inh	IDE cell inh cf	HEK cytotox
CCCn1c(=N)c(S(=O)(=O)c2ccccc2)cc2c(=O)n3cccc(C)c3nc21	i	i	i	i	i	i	nt	nt
CCCCCn1c(=O)[nH]c2cc(C(=O)NCCCN(CC)CC)ccc2c1=O	i	i	i	i	i	i	nt	nt
CCCCCn1c(=O)[nH]c2cc(C(=O)NC3CCN(Cc4ccccc4)CC3)ccc2c1=O	i	i	i	i	i	i	nt	nt
COC1=C/C(=C/c2c(N)n3nc(CC(=O)N4CCCC4)sc3nc2=O)C=CC1=O	i	i	i	i	24	i	126	i
NC(=O)CCN1CCN(Cc2cn[nH]c2-c2cccc3ccccc23)CC1	i	i	i	i	i	i	nt	nt
CC(C)C(=O)N(c1ccc2oc(=O)sc2c1)S(=O)(=O)c1ccccc1	i	i	i	i	25	i	i	i
Cc1cccc(OCC(=O)NCC(=O)N/N=C/c2c(C)[nH]c3ccccc23)c1	i	i	i	i	16	i	i	i
CCN(CC)C(=O)COc1ccc(/C(C)=N/Nc2ncc(Cl)cc2Cl)cc1	i	i	i	i	i	i	nt	nt
Cc1cc2oc(C(=O)Nc3ccc(S(=O)(=O)Nc4nccs4)cc3)cc(=O)c2cc1Cl	i	i	i	i	i	i	nt	nt
S=C(Nc1ccccc1)Nc1nc2ccccc2n1CCOc1ccc(Br)cc1	i	i	i	i	26	i	i	i
OCC[C@H]1C[C@H](O)[C@@H](O)[C@@]2(Cc3ccccc3CO2)O1	i	i	i	i	i	i	nt	nt
O=C1c2cccc3c(N4CCCCC4)ccc(c23)C(=O)N1c1cccc(O)c1	i	i	i	i	124	i	153	25
COc1ccc(C)cc1NC(=O)CCCN1C(=O)C2CC=CCC2C1=O (stereo unspecified)	i	i	i	i	i	i	nt	nt
COc1cc(/C=C2\SC(=S)N(NC(=O)c3ccncc3)C2=O)ccc1O	i	i	i	i	81	i	165	i
COc1cc2nc(/C=C/c3ccc(N(C)C)cc3)sc2cc1SC	i	i	i	i	70	i	51	i
CCOc1ccc(C(C)=O)cc1CN1C(=O)NC2(CCCCCC2)C1=O	i	i	i	i	i	i	nt	nt
C[C@@H]1CN([C@H](C)CO)S(=O)(=O)c2ccc(Br)cc2O[C@H]1CN(C)C(=O)Nc1cccc(F)c1	i	i	i	nt	nt	i	nt	nt
N#C/C(=C/c1ccncc1)c1nc2ccccc2s1	i	i	i	i	44	i	i	i
CC(=O)Oc1ccc(Cl)cc1/C=C/c1cc(OC(C)=O)c2ccccc2n1	nt	nt	nt	nt	37	nt	89	i
NC(=O)c1ccc[n+](CC(=O)NCc2ccc(Cl)cc2)c1	i	i	i	i	i	i	nt	nt
COC1=CC(=Cc2c(N)n3nc(CC(=O)N4CCCCC4)sc3nc2=O)C=C(OC)C1=O	i	i	i	i	41	i	26	i
O=C(COC(=O)c1cccnc1Cl)Nc1nc(-c2ccccc2)cs1	i	i	i	i	26	i	i	i
Cc1ccc(S(=O)(=O)N(C)C)cc1NC(=O)c1c(-c2c(F)cccc2Cl)noc1C	i	i	i	i	i	i	nt	nt
